Bioassay records (PubChem)
Abeta yeast res – compounds reversing amyloid beta toxicity in yeast. yeast expressing A-beta42, growth rescue, OD600, 48 h; response scale: 0% DMSO, 100% iron-clioquinol control. Potency, µM (highest dose often 46.1 µM), hits mostly activators. 410,000 tested, 0.063% active; note: nearly all actives have a fitted effect of over 55% in size
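Yeast growth medium received pinned compounds, then yeast cells expressing toxic A-beta were added; plates incubated at 30 C for 48 hr. Growth read as absorbance at 600 nm, normalized to DMSO and equimolar FeCl3 plus clioquinol controls.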
BCR signal inh – chronic active BCR signaling inhibition. AID 493014. 340,000 tested, 0.05% active. Potency, µM (highest dose often 46.1 µM), hits mostly inhibitors. ABC-DLBCL IkBa-CBG/CBR reporter, luminescence ratio, 4 h; active = well fitted inhibition curve with a large enough effect in the signal ratio, with a control signal flat, not every such curve was filed as active; inconclusive = small, poorly fitted or top-dose-only effect, or effect the other way, or a change in a side signal; the % refers to the signal ratio
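Doxycycline induced both beetle luciferases in TMD8 lymphoma cells; IKK-driven degradation limits the IkappaBalpha-fused green signal, while red luminescence normalises for cell number and nonspecific effects. Compounds tested up to 46 uM, 4 hrs.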
TDP-43 yeast inh – rescues yeast growth from TDP-43 toxicity | TDP-43 expressing yeast growth rescue, BacTiter-Glo, 24 h | Potency, µM (doses to about 46.1 µM), most hits filed as activators | 410,000 tested, 1.8% active | AID 652104; note: nearly all actives have a fitted effect of over 50% in size
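Growth rescue of TDP-43-toxic yeast measured as ATP luminescence (BacTiter-Glo). Cells grown to mid-log in raffinose, induced in galactose at OD600=0.02, exposed to compound 24 hr at 30 deg C.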
aSyn yeast inh – inhibitors of alpha-synuclein toxicity in yeast | Yeast expressing alpha-synuclein, growth rescue, BacTiter-Glo, 24 h | Potency, µM (top dose mostly 46.1 µM), usual class: activators | 370,000 tested, 0.14% active; note: nearly all actives have a fitted effect of over 65% in size
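Galactose-induced alpha-syn yeast (OD600=0.02, raffinose-pregrown) + pinned cpd, 24 hr, 30 deg C; growth by BacTiter-Glo luminescence. Growth restoration scores as activation.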
uPA surface inh – inhibitors of cell surface uPA generation | cell surface uPA generation assay, qHTS | Potency, µM (top dose mostly 38.3 µM), most hits filed as inhibitors | 330,000 tested, 0.31% active | AID 540303; active = well fitted inhibition curve with a large enough effect; inconclusive = small, poorly fitted or top-dose-only effect; inactive = no such curve, though single readings can be large or run the other way; tested in mouse RAW 264.7 cells; note: nearly all actives have a fitted effect of over 55% in size
FUS yeast rescue – rescues growth of FUS-expressing yeast. 390,000 tested, 0.24% active. Potency, µM (doses to about 76.6 µM), most hits filed as activators. S. cerevisiae FUS-expressing, growth rescue, OD600, 24 h; note: nearly all actives have a fitted effect of over 55% in size
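Cultures pregrown in 2.5% raffinose medium are shifted to minimal medium containing 2% galactose to express toxic FUS. Compounds are tested at several concentrations. After 24hr at 30C, growth is quantified at 600 nm absorbance.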
A number is an active result; n = inactive; u = inconclusive; x = no result given; [ ] = remark or other dose. The list is not random: actives were taken first. Their share in the collection is about 2.3%. Unless noted, calls come from the whole dose curve; as a rule, active = well fitted curve in the direction sought with a large enough effect; inconclusive = small, poorly fitted or top-dose-only effect, or another doubt; inactive = no such curve, though single readings can be large; an effect the other way counts as inactive or inconclusive.

SMILES	Abeta yeast res	BCR signal inh	TDP-43 yeast inh	aSyn yeast inh	uPA surface inh	FUS yeast rescue
COc1cccc(OCC(=O)O/N=C(\N)c2ccc(OC)c(OC)c2)c1	n	n	11.2µM	n	n	x
COc1cc(C(O)c2nc(-c3ccc(N(C)C)cc3)cs2)ccc1F (stereo unspecified)	n	x	n	n	x	n
O=C(Nc1ccc(Cl)cc1C(F)(F)F)c1ccc(Cl)cc1	n	u	n	n	n	n
CC(=O)/C=C(\C)Nc1ccccc1O	n	u	n	n	7.9µM	n
Cc1ccccc1Nc1nnc(SCC(=O)Nc2ccccc2[N+](=O)[O-])s1	n	n	16µM	n	n	n
N/C(=N\OC(=O)CC1CCCCC1)c1ccc([N+](=O)[O-])cc1	n	u	18µM	n	n	x
CCCNC(=O)c1cc(C2CCCCN2C(=O)c2cc(OC)c(C)c(OC)c2)on1 (stereo unspecified)	n	x	n	n	x	n
COC(=O)[C@]1(CC(C)C)N[C@H](c2ccc(-c3ccc(F)cc3)c(OC)c2)[C@@H]2C(=O)N(C)C(=O)[C@@H]21	n	n	n	n	n	28.2µM
Cc1c(C(=O)NCCSCc2c(F)cccc2Cl)cnn1-c1ccc(Cl)cc1	n	n	20µM	n	n	n
O=C(Nc1nccs1)c1ccc(CSc2ccccc2)o1	n	u	11µM	n	u	n
CCOC(=O)[C@]12CCCC=C1N(CCC1=CCCCC1)C(=O)[C@H](CC(=O)NCCc1ccccc1OC)C2	n	x	20µM	n	x	n
CC(C)C[C@H]1COCCS(=O)(=O)N1Cc1cccc(C(F)(F)F)c1	n	x	14µM	n	n	n
COc1ccc2c(c1)CO[C@H]([C@H](O)COC(C)=O)[C@H]2/C=C/c1ccccc1	x	x	x	x	x	n
O=C(O)CN=C1NC2(CCCCC2)Cc2ccccc21	n	n	n	n	n	n
CNc1cncc(-c2ccc(F)c(F)c2)n1	n	x	u	n	x	n
Cc1ccc(S(=O)(=O)N2CCOCC2)cc1NC(=O)CSc1nc(N)cc(=O)[nH]1	n	n	n	n	n	n
CCCCn1nnnc1C(c1ccccc1)N1CCN(c2ncccn2)CC1 (stereo unspecified)	n	x	n	n	x	n
O=[N+]([O-])c1ccc(N2CCc3ccccc3C2)nc1	n	n	13µM	n	n	n
CN(C(=S)NC(=O)C12CC3CC(CC(C3)C1)C2)c1ccc(O)cc1	n	u	17.8µM	n	n	n
CCCOc1ccc(C(CC(=O)O)NC(=O)C(c2ccccc2)c2ccccc2)cc1 (stereo unspecified)	n	n	n	n	n	x
COc1ccc(/C(N)=N/OC(=O)CC2CCCCC2)cc1	n	u	3.2µM	n	n	n
O=C1CCCC2=C1C1c3ccccc3C(=O)N1c1ccc(C(=O)c3ccccc3)cc1N2 (stereo unspecified)	n	u	n	n	n	u
O=C(Cc1ccc(OCC2CCCCC2)cc1)NO	x	x	x	22.4µM	x	x
CCOC(=O)CSc1c(-c2cccs2)[nH]c2ccccc12	u	u	16µM	n	n	n
COc1ccc(CC(=O)NCCCc2ccccc2)cc1OC	n	u	n	n	n	n
SMILES	Abeta yeast res	BCR signal inh	TDP-43 yeast inh	aSyn yeast inh	uPA surface inh	FUS yeast rescue
NC(=O)c1ccsc1NC(=O)CSc1n[nH]c(N)n1	n	n	n	n	n	n
CN(C)c1nc(F)c(F)c(S(=O)(=O)c2ccccc2)c1F	n	n	14µM	n	n	n
COc1ccc(-c2sc3ccc(OC)cc3c2C#CCCO)cc1	n	u	22.4µM	n	n	u
COc1ccc(S(=O)(=O)N2CCCCCC2)cc1C(=O)Nc1cc(C)ccn1	n	u	u	n	n	n
Nc1ccc(C(=O)OCCCc2nc3ccccc3[nH]2)cc1	n	n	n	n	n	n
Cc1cc(C(=O)COc2cccnc2[N+](=O)[O-])c(C)n1Cc1cccs1	n	n	n	n	n	n
O=C(CSC1CC(=O)N(CCc2ccccc2)C1=O)Nc1cccc(Cl)c1 (stereo unspecified)	n	n	18µM	n	n	n
Cn1c(/C=C/c2ccc(Cl)cc2)c([N+](=O)[O-])c(=O)n(C)c1=O	n	u	17.8µM	n	5.62µM	n
Clc1ccc(-c2nnc(C3CC3)o2)cc1	n	u	n	n	n	n
Cc1cccc2cc3c(N)c(C#N)sc3nc12	n	n	3.2µM	u	n	n
CCc1cccc(NC(=O)Cn2nc(-c3cc(C)ccc3C)ccc2=O)c1	u	x	28µM	x	x	u
CCOC(=O)C1CCCN(C(=O)c2sc3nc(-c4ccc(OC)cc4)cn3c2C)C1 (stereo unspecified)	n	u	11µM	x	n	u
COc1ccc(/C=C\c2onc(C)c2S(=O)(=O)N2CCC(C(=O)Nc3ccccc3OC)CC2)cc1	n	x	n	x	x	13µM
Cn1c(NC(=O)c2cccs2)cc(=O)n(C)c1=O	n	n	n	n	n	n
Cc1c(C(=O)NCc2cccnc2)oc2ccc(S(=O)(=O)N3CCC4(CC3)OCCO4)cc12	n	u	n	u	n	n
Cn1c2ccccc2c(=O)c2ccc(NCc3ccc4c(c3)OCO4)cc21	n	x	15.8µM	n	n	n
Cc1ccc(C)c2sc(N3CCN(C(=O)C(C)(C)C)CC3)nc12	n	u	35µM	x	x	n
COc1ccc(OC)c(CNC(=O)c2c(C)oc3ncn(CC(C)C)c(=O)c23)c1	n	x	u	x	x	n
CCOC(=O)c1cccc(NC(=O)CC2C(=O)N(c3ccccc3)C(=O)N2Cc2ccco2)c1 (stereo unspecified)	n	x	n	x	x	n
COc1ccc(OC)c(NC(=O)CSc2ccc(-c3cccs3)nn2)c1	n	x	n	x	x	n
CCc1ccc(NC(=O)C2CCN(S(C)(=O)=O)CC2)cc1	n	n	n	n	n	n
Nc1nc(-c2ccc(Br)s2)c(Br)s1	n	u	11µM	n	n	n
Cc1noc2ncnc(Sc3ccc(Cl)cc3)c12	n	x	6.31µM	n	n	n
Fc1ccccc1N=C1NN=C(c2ccccc2)CS1	n	u	u	n	n	n
O=C(CC1(O)C(=O)N(CCc2ccccc2)c2ccc(Br)cc21)c1ccccc1 (stereo unspecified)	n	x	32µM	n	x	n
O=C1c2c(-c3ccc(Br)cc3)noc2CCN1Cc1cn(Cc2ccccc2)nn1	n	x	u	n	x	n
N/C(=N\OC(=O)CC1CCCCC1)c1cccc([N+](=O)[O-])c1	n	u	u	n	n	n
